Results filed as inconclusive are left out. Entries that show only a call come without a potency. The source made the active and inactive calls. Calls come from the whole dose curve.
Potency is the fitted concentration of half-maximal effect.

The nature of the test: qHTS assay for small molecule disruptors of the mitochondrial membrane potential - 1 hr assay (AID 651754). Note: nearly all actives have a fitted effect of over 35% in size. The settings on record: series mostly up to 92.2 µM. An excerpt: National Center for Advancing Translational Sciences [NCATS]
NIH Chemical Genomics Center [NCGC]
National Institutes of Environmental Health Sciences [NIEHS]
National Toxicology Program [NTP]
Mitochondrial membrane potential (MMP), one of the parameters for mitochondrial function, is generated by mitochondrial electron transport chain that creates an electrochemical gradient by a series of redox reactions. This gradient drives the synthesis of ATP, a crucial molecule for various cellular processes. Measuring MMP in living cells is commonly used to assess the effect of chemicals on mitochondrial function. […] The dye accumulates in the mitochondria of healthy cells as aggregates, with red fluorescence. The mitochondrial potential collapses and the dye can no longer accumulate in the mitochondria and remains in the cytoplasm in monomers, with green fluorescence.
2,000 HepG2 cells in 5 uL/well were dispensed into black, clear-bottom 1536-well plates using a Multidrop Combi (Thermo Scientific) dispenser. The assay plates were incubated overnight at 37C to allow cells to attach to the wells, followed by the transfer of 23 nL compound or DMSO vehicle by a pin tool (Kalypsys). The plates were incubated for 1 hr at 37C and 5% CO2, followed by the addition of 5 uL of 2X Mito-MPS dye (BD Biosciences) into each well using Flying Reagent Dispenser (Aurora Discovery) and then following 30 min incubation at 37C. Fluorescence intensity (490nm excitation and 535nm emission for monomers; and 540nm excitation and 590nm emissions for aggregates) was measured using an Envision plate reader.
In general terms: In qHTS, concentration-response curves come from the screen itself.
Regarding `Cc1cccc(C)c1[N+](=O)[O-]`, the Potency entry is “inactive”.

For `CCCCCCC(=O)O`, the Potency entry is “inactive”.

Take `C/C=C(/C)C#N`: the Potency entry was “inactive”.

Take `Cc1ccccc1C(=O)O`: the Potency entry was “inactive”.

As to `Cc1ccc2ncccc2c1`, the Potency entry was “inactive”.

In the case of `O=C(O)c1ccccc1Cl`, the Potency result is “inactive”.

For the compound `CC(C)(O)C(=O)O`, the Potency result was “inactive”.

`O=C(O)c1ccc(C(=O)O)cc1`: the Potency result was “inactive”.

Take `CC(O)CC(C)O` (stereo not given): the Potency entry is “inactive”.

For the compound `O=C(O)c1ccc(CO)o1`, the Potency entry is “inactive”.

Take `CCOC(=O)C(C)C(C)=O` (stereo not given): the Potency result is “inactive”.

For the compound `N#CC1(O)CCCCC1`, the Potency result was “inactive”.

On to `Oc1c(Cl)ccc(Cl)c1Cl`, for which the Potency result is “inactive”.

In the case of `CC(C)CO`, the Potency result is “inactive”.

As to `CC#N`, the Potency result was “inactive”.

With `Cc1ccc(C(=O)O)cc1`, the Potency result is “inactive”.

On to `CCC(C)(C)OC`, for which the Potency result is “inactive”.

`c1ccc(Nc2ccccc2)cc1`: the Potency entry is “inactive”.

As for `CC1=C(/C=C/C(C)=C/C=C/C(C)=C\C=O)C(C)(C)CCC1`, the Potency result was “inactive”.

In the case of `Nc1cc(Cl)c([N+](=O)[O-])cc1O`, the Potency was 33.5 µM (active).

On to `CC(C)N(C)C`, for which the Potency result was “inactive”.

On to `O=C(Cl)c1cccc([N+](=O)[O-])c1`, for which the Potency entry is “inactive”.

Turning to `O=C1OC(=O)c2c(Cl)c(Cl)c(Cl)c(Cl)c21`, the Potency entry was “inactive”.

As to `NC(=O)/N=N/C(N)=O`, the Potency entry is “inactive”.

`CC(C)=CCl`: the Potency result is “inactive”.

Turning to `CC/C=C1/OC(=O)c2ccccc21`, the Potency entry was “inactive”.

In the case of `Nc1cccc([N+](=O)[O-])c1`, the Potency entry is “inactive”.

For `CC(=O)OCCC(C)C`, the Potency result is “inactive”.

With `Cc1ccc(Cl)cc1N`, the Potency entry was “inactive”.

Regarding `c1ccc2n[nH]nc2c1`, the Potency entry is “inactive”.

Consider `CC(=O)c1cc(C)oc1C`, for which the Potency entry is “inactive”.

As for `O=[N+]([O-])c1ccccc1CCO`, the Potency result is “inactive”.

As for `C1CCCC1`, the Potency result is “inactive”.

Turning to `C=Cc1ccccn1`, the Potency result was “inactive”.

`C1COC1`: the Potency entry was “inactive”.

In the case of `CN(C)c1cccc(O)c1`, the Potency entry was “inactive”.

Take `COc1ccc(OC)cc1`: the Potency entry was “inactive”.

In the case of `C=CC(=O)NC(C)C`, the Potency result is “inactive”.

Consider `CCCCC=O`, for which the Potency result was “inactive”.

Regarding `Cc1c(C(=O)O)cccc1[N+](=O)[O-]`, the Potency entry was “inactive”.

(Values after PubChem BioAssay (NCATS).)
